Source: PubChem BioAssay (several laboratories)
In the library only some 27% were active in any assay of this set; here they are far more common.
CYP2C19 activ – activators of human cytochrome P450 2C19 | recombinant CYP2C19, luciferin-H EGE luminescence; hits give high values; 0 = fully inhibited enzyme, 1 = untreated enzyme | activation factor at 5 µM | 96,000 tested, under 10 active;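 active = activation factor of at least 2 at 5 µM in the primary screen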
CYP2C19 inhib – inhibitors of human CYP2C19; CYP2C19 Supersomes, luciferin-H EGE luminescence, 30 min; inhibition, % at 5 µM; actives 21% (n = 96,000); P33261; AID 778;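 active = CYP2C19 inhibition above a set limit at 5 µM in the primary screen, cut at about 50% in these data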
sEH inhibitor – soluble epoxide hydrolase (human) inhibition. P34913. recombinant human sEH enzymatic activity assay. inhibition, % at 2 µM. actives 0.34% (n = 91,000); in the data active = inhibition above about 80%
CYP2C9 act – activators of human CYP2C9; P11712; recombinant CYP2C9, luciferin-H conversion, luminescence; hits give high values; factor 1 = untreated enzyme, 0 = blocked; activation factor at 5 µM; actives 1.4% (n = 96,000); AID 1024;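 active = activation factor of 2 or more for CYP2C9 at a 5 µM dose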
Target sequence (P11712 whole entry, looked up): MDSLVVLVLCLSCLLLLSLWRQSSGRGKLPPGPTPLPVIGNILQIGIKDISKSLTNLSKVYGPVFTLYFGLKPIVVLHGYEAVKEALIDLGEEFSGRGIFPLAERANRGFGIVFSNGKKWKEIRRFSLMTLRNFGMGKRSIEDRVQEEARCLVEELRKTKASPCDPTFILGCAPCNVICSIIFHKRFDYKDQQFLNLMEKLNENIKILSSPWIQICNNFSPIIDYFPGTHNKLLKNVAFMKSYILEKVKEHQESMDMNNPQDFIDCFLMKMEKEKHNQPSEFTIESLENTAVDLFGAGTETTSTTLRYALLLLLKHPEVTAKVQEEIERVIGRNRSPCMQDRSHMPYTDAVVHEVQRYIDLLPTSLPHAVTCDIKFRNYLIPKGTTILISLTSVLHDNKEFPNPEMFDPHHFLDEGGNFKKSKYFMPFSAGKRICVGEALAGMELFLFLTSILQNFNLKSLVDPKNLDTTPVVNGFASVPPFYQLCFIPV
sEH act – soluble epoxide hydrolase (human) activation; P34913; purified human sEH enzymatic activity, activator screen; activation, % at 2 µM; actives 0.04% (n = 91,000); AID 717; in the data active = activation above about 37%
CYP2C9 inh – blocks human cytochrome P450 2C9; P11712; CYP2C9 Supersomes, luciferin-H conversion, luminescence; inhibition, % at 5 µM; actives 20% (n = 96,000);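 active = blocking of liver enzyme CYP2C9 beyond about 50% at 5 µM, limit read from the data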
Numbers stand for hits; n = inactive; x = not tested or not shown.

SMILES | CYP2C19 activ | CYP2C19 inhib | sEH inhibitor | CYP2C9 act | sEH act | CYP2C9 inh
N#Cc1c(NC(=O)CSc2nnc(-c3ccco3)n2-c2ccccc2)sc2c1CCC2 | n | n | n | n | n | n
CCC(C)(C(=O)NC1CCCCC1)N(C(=O)C1CCC(=O)N1)c1ccc(C)cc1 (stereo not given) | n | n | x | n | x | n
CCCCCOc1ccc(CN2CCOCC2)cc1Cl | n | 76.0 | x | n | x | 55.1
CCn1c(CSc2nc3ccccc3s2)nnc1SCC(=O)c1ccc2c(c1)OCCO2 | x | x | n | x | n | x
COCCCn1c(SCC(=O)Nc2ccc(C(=O)OC)cc2)nc2ccccc2c1=O | n | 78 | n | n | n | 88
COc1ccc(-c2c3c(=O)n(C)c(=O)n(C)c3c3nnc4ccccc4n23)cc1 | x | x | n | x | n | x
Cn1ccnc1SCC(=O)c1cc2ccccc2o1 | n | 59 | n | n | n | n
Cn1c(=O)[nH]c(=O)c2c1nc(N1CCOCC1)n2CCSc1nc2ccccc2[nH]1 | n | n | n | n | n | n
Cn1c(=O)oc2cc(C(=O)c3ccccc3)ccc21 | n | n | n | n | n | n
Nc1ccccc1N1CCN(C(=O)c2ccccc2)CC1 | x | x | n | x | n | x
Cc1ccc(Cl)cc1NC(=O)c1cccc(OC(F)F)c1 | n | 55.2 | n | n | n | n
CCOC(=O)N1CCC(NC(=O)c2ccc3c(c2)sc2nc(-c4ccc(OC)cc4)cn23)CC1 | n | n | n | n | n | n
Cc1cc(Cl)c(S(=O)(=O)Nc2ccc3c(c2)OCO3)cc1OCC(=O)NC1CCCCC1 | n | 79 | n | n | n | 62
CCC(C)NS(=O)(=O)c1ccc(S(=O)(=O)N2CCCC3(CCCCC3)C2)cc1 (stereo not given) | n | n | n | n | n | 73.5
O=C(O)c1cccc(S(=O)(=O)N2CCCC2)c1 | n | n | n | n | n | n
O=C(NCCC1=CCCCC1)C1CCCN(S(=O)(=O)c2ccccc2)C1 (stereo not given) | n | n | 83.8 | n | n | n
CCOC(=O)c1ccc(-n2c(N)c(C(=O)NCC3CCCO3)sc2=S)cc1 (stereo not given) | n | n | n | n | n | 83
Cc1cccc(C)c1NC(=O)C(c1ccc([N+](=O)[O-])cc1)N1CCCCC1 (stereo not given) | n | n | n | n | n | n
CN(Cc1ccccc1)c1nc2c(c(=O)n(C)c(=O)n2C)n1CCCc1ccccc1 | n | 88 | n | n | n | 97
Nc1nnc(CC(=O)NCc2ccccc2)s1 | n | n | n | n | n | n
COC(=O)/C=C/C(=O)Nc1cccnc1 | n | n | n | n | n | n
O=C(O)C1(c2cccc(Cl)c2)CCC1 | n | n | n | n | n | n
COCCCn1c(SCC(=O)OC2CCCCC2)nnc1-c1ccco1 | n | n | n | 2.2 | n | n
COc1ccc(CSc2nnc(N)s2)cc1F | n | 68.7 | n | n | n | n
CCN(CC)c1nc(-c2cccc(OC)c2O)nc2ccccc12 | n | n | n | n | n | n
SMILES | CYP2C19 activ | CYP2C19 inhib | sEH inhibitor | CYP2C9 act | sEH act | CYP2C9 inh
CCN(CC)CCOC(=O)c1ccc(NC(=O)C2(c3ccccc3)CCCC2)cc1 | n | n | n | n | n | n
N#Cc1ccc(OCc2nnc(SCC(=O)c3ccccc3)n2-c2ccccc2)cc1 | x | x | n | x | n | x
CCc1nnc(NC(=O)C(C)Sc2ccccc2)s1 (stereo not given) | n | 83 | n | n | n | 74
COC(=O)c1cc2n(n1)CCN(Cc1ccc(F)cc1)C2=O | n | n | n | n | n | n
C/C(N)=C(/C#N)C(=O)CSc1ncnc2ccccc12 | n | 70.7 | x | n | x | n
S=C(c1ccccc1)N(c1ccccc1)c1ccccc1 | n | 93.9 | n | n | n | n
CSc1ccc(S(=O)(=O)Nc2ccc(N3CCOCC3)c(Cl)c2)cc1 | n | 100 | n | n | n | 98
CC(=O)c1ccc(C(C)(C)c2ccc(C(C)=O)s2)s1 | n | n | n | n | n | 50
Cc1ccccc1OCC(=O)NC1=NCCS1 | n | 51 | n | n | n | n
COCC(C)NCc1ccc(C)cc1C (stereo not given) | n | n | n | n | n | n
CC(C)(C)NS(=O)(=O)c1ccc(NS(C)(=O)=O)cc1 | n | n | n | n | n | n
Cc1cc(C)cc(N2CCCn3c2nc2c3c(=O)n(CCN3CCOCC3)c(=O)n2C)c1 | n | n | n | n | n | n
COc1ccc(OCC(=O)Nc2ncc3c(n2)CC(C)(C)CC3=O)cc1 | n | n | n | n | n | n
CCOc1ccccc1NC(=O)NC1CCN(CC(=O)Nc2ccc3c(c2)OCCO3)CC1 | n | 58.9 | n | n | n | n
Cc1cccc(-n2nnc(C(=O)NCc3ccccn3)c2N)c1 | n | n | n | n | n | n
Cn1nnnc1SCc1nc2ccccc2[nH]1 | n | n | n | n | n | n
COc1ccccc1NC(=O)CSc1nc(N)cc(N)n1 | n | 72 | n | n | n | n
O=C(Nc1ccc(N2CCOCC2)cc1)c1cccc(S(=O)(=O)N2CCCCC2)c1 | n | n | n | n | n | n
Cn1c(SCC(=O)c2ccc3c(c2)OCO3)nnc1-c1ccccn1 | n | 52 | n | n | n | n
CCCC(=O)Nc1c(-c2cccs2)c(=O)c2ccccc2n1C | n | n | n | n | n | n
Cc1ccc(NC2=Nc3ccccc3CC2)cc1 | n | 84 | n | n | n | n
CCC(=O)c1ccc(OCc2ccc(C(=O)OC)cc2)c(OC)c1 | n | n | n | n | n | n
COc1ccc(N(CC(=O)Nc2cccc(C(F)(F)F)c2)S(C)(=O)=O)cc1 | x | x | n | x | n | x
CCOc1ccccc1Oc1ccc(C(F)(F)F)cn1 | n | n | n | n | n | n
CCOC(=O)C1CCN(C(=O)Cc2ccc(C)cc2)CC1 | n | n | n | n | n | 52
COc1cc(C(C)=O)ccc1OC(=O)C(C)N1C(=O)c2ccccc2C1=O (stereo not given) | n | n | n | n | n | 54
CCc1ccc(C(=O)Nc2nnn(CC)n2)cc1 | n | n | n | n | n | 50
CCc1nc(N)c(C#N)c(-c2ccc(O)c(OC)c2)c1C | n | 53.2 | n | n | n | n
COc1ccccc1N1CCN(S(=O)(=O)c2ccc(F)cc2)CC1 | n | 91.4 | n | n | n | 82.2
